Only some compounds are listed: those with a hit (about 2.8% of all), similar ones and a draw of the others.
Shn3 inh set2 = Schnurri-3 reporter inhibition in Clone20 osteoblasts; inhibition, % at 12.5 µM; Clone20 osteoblast Shn3 3'UTR firefly luciferase, 24 h; hit rate 0.52% among 360,000; AID 588674;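 active means mean inhibition of at least 75% with every replicate also reaching 75%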;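 further: 0% = median of neutral control wells and 100% = pilot-screen positive control compound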
HIF-2a inh = inhibitors of HIF-2a; 786-0 RCC cells HIF-2a reporter, luciferase luminescence, overnight; inhibition, % at 18.8 µM; hit rate 0.72% among 360,000;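 active means inhibition of the luminescence signal of 40% or more relative to plate controls, in a single-dose primary screen at 18.75 µM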
KKLEB cytotox = CF airway cell cytotoxicity counter-screen; KKLEB CF airway cells viability, ATPlite luminescence, overnight; stronger effect = lower value; cells stimulated with P. aeruginosa culture filtrate; activity change (cytotoxicity), % at 5 µM; hit rate 0.36% among 360,000; AID 602141;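 active means corrected activity change at or below -50% at 5 µM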
TRPM1 prom inh = reduces MITF-dependent TRPM1 promoter luciferase signal | SK-MEL-5 TRPM1 promoter luciferase, 24 h | inhibition, % at 12.5 µM | hit rate 0.83% among 330,000 | AID 488899;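 active means mean inhibition across replicates of 60% or more, whatever share of single replicates reaches that level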
Peg3 prom inh = reduces Peg3 promoter-driven luciferase expression in HeLa; hit rate 1.7% among 360,000; HeLa PEG-Prom luciferase reporter, luminescence, overnight; inhibition, % at 20 µM;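 active means inhibition of at least 50% at 20 µM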
CF NFkB block = inhibitors of cystic fibrosis induced NF-kB | AID 588850 | hit rate 0.86% among 360,000 | KKLEB NF-kB-GFP reporter, PAF-induced, GFP fluorescence overnight | inhibition, % at 5 µM;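 active means at least 50% inhibition at 5 µM, scaled per plate between neutral and stimulator controls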;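 further: PAF is a Pseudomonas aeruginosa culture filtrate used as stimulus; plate controls were PAF-stimulated DMSO wells for no effect and unstimulated DMSO wells for full effect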
* = called active by the depositor; ? = inconclusive; · = not tested or not shown.

SMILES	Shn3 inh set2	HIF-2a inh	KKLEB cytotox	TRPM1 prom inh	Peg3 prom inh	CF NFkB block
NC1=NC[C@H](Cc2ccccc2)N1CCCCC1CCCCC1	64	8	8	-9	71*	4
C=C1C(=O)[C@]23C[C@H]1CCC2[C@@]1(C)C(C[C@@H]3O)[C@](C)(C(=O)OC)CC[C@@H]1OC(C)=O (stereo partly drawn)	98*	98*	-100*	·	102*	89*
Cc1ccc2nsnc2c1NC(=O)CCl	-4	7	3	-3	5	-12
O=C(CCC(=O)N1CCc2ccccc2C1)NCCc1ccc(Cl)cc1	7	5	-8	-8	18	4
O=C(O)c1cc2c([nH]c1=O)CCCC2	-15	16	-3	4	5	4
CC(OC(=O)CNC(=O)C12CC3CC(CC(C3)C1)C2)C(=O)Nc1ccc(S(N)(=O)=O)cc1 (stereo not drawn)	2	9	0	0	13	-5
OC(COCC(F)(F)C(F)(F)C(F)(F)C(F)F)Cn1c2ccc(Cl)cc2c2cc(Cl)ccc21 (stereo not drawn)	8	-7	-17	2	63*	46
Cc1c(C#N)c(O)n(CCO)c(=O)c1N=Nc1ccc2c(c1)COC2=O	-3	3	-10	62*	20	43
COc1ccc(CN(C(=O)/C=C/C(=O)c2ccc(OC)cc2O)C(C(=O)NC2CCCCC2)c2ccncc2)cc1 (stereo not drawn)	-2	32	2	15	9	-4
CC(=O)n1cc(CO)c2ccccc21	-3	19	4	11	-8	-6
O=[N+]([O-])c1ccc(-[n+]2nc(-c3ccccc3)nn2-c2ccccc2)cc1	22	15	-53*	7	42	42
CCOc1ncccc1C(=O)N(CC)CC(=O)NCc1ccc(Cl)cc1	-8	14	-19	·	18	8
O=c1[nH]c(=S)[nH]c2c1C(c1ccc(Cl)cc1)OC(C1CCCCC1)C2 (stereo not drawn)	-13	8	-34	·	18	8
CN(C)c1ccc(-c2nc3cc(N)ccc3o2)cc1	9	-54	-60*	7	-27	-10
COc1nc(N/N=C/c2ccc(-c3ccccc3[N+](=O)[O-])o2)nc(N2CCOCC2)n1	-16	-211	-11	-8	-70	20
COc1ccc(CC(N)c2csc(NC(=O)NCCc3ccc(OC)c(OC)c3)n2)cc1 (stereo not drawn)	21	-2	-7	·	3	11
CSc1ccccc1OCc1cc(C(=O)N2CCN3CCCC3C2)no1 (stereo not drawn)	-38	-69	19	-25	-43	-18
COc1cccc2c1C(=O)c1c(O)c3c(c(O)c1C2=O)C[C@@](O)(C(=O)CO)C[C@@H]3O[C@H]1C[C@H](N)[C@@H](O)[C@H](C)O1	83	4	-54*	83*	94*	70*
Cc1cc(C)c(-c2csc(NC(=O)/C=C/c3cccs3)n2)c(C)c1	29	-58	-62*	40	-13	58*
O=Nc1c(O)n(Cc2ccc(Cl)cc2)c2ccccc12	7	21	12	12	30	30
Cc1ccc(Cn2ccc(NC(=O)c3nn(C)cc3[N+](=O)[O-])n2)cc1	?	-70	15	23	48	-14
CC(Oc1ccccc1)C(=O)Nc1nc(-c2ccccn2)cs1 (stereo not drawn)	77	4	-8	62*	33	17
Nc1ccc(S(=O)(=O)c2ccccc2)nc1	-23	13	1	·	11	13
CCCn1c(SCC(=O)NC2CCCC2)nnc1-c1cccnc1	0	11	9	5	4	4
Nc1ccc(C(=O)N/N=C\c2cc(N=Nc3cccc4ccccc34)ccc2O)cc1	89*	-41	6	40	27	7
SMILES	Shn3 inh set2	HIF-2a inh	KKLEB cytotox	TRPM1 prom inh	Peg3 prom inh	CF NFkB block
Cc1ccc(OCC(O)Cn2c(=N)n(Cc3ccccc3)c3ccccc32)cc1 (stereo not drawn)	81*	-1	-21	39	108*	7
Cc1ccc(S(=O)(=O)N2CCC(C(=O)N/N=C/c3cccnc3)CC2)cc1	10	18	-16	8	52*	12
Cc1ccc(-c2cc(C(=O)N/N=C/c3c(C)nn(-c4ccccc4)c3C)n[nH]2)s1	3	-11	-23	23	3	57*
O=S(=O)(NCC[C@@H]1CC[C@H](NS(=O)(=O)c2cccc(F)c2)[C@@H](CO)O1)c1cccc(F)c1	·	1	·	·	·	·
O=C(C1CCN(c2ncnc3c2nc2n3CCCCC2)CC1)N1CCN(c2ccccc2F)CC1	17	30	-5	0	20	-24
CCOc1cc(CNC(C)(C)CO)cc(Br)c1OCc1ccc(Cl)cc1Cl	34	-25	-14	-5	58*	21
CC1=NN(c2nc(-c3ccc(C)cc3)cs2)C(=O)C1N=Nc1ccccc1O (stereo not drawn)	92*	-32	14	69*	18	-14
CCCCN(CCCC)C(=S)N/N=C/c1c(C)[nH]n(-c2ccccc2)c1=O	55	1	-7	43	72*	-15
COc1ccc(N(C)S(=O)(=O)c2cccc(C(=O)OCC(=O)c3c(N)n(C)c(=O)n(C)c3=O)c2)cc1	25	15	14	-1	55*	-19
C/C(=N/NC(=O)c1ccc(C(C)(C)C)cc1)c1ccccn1	81	-170	-6	22	-95	26
O=C1C=CC(=O)c2c(O)c(N3CCN(CCOCCO)CC3)c(Br)c(O)c21	93*	87*	2	97*	53*	6
COCCCNC(=O)c1ccc(Cn2c(=O)c3ccccc3n(Cc3ccccc3C)c2=O)cc1	12	13	-3	4	34	7
COc1ccc(-c2nc(CN3CCN(c4cc(C)nc(C)c4)CC3)c(C)o2)c2ccccc12	13	1	-22	-16	82*	14
O=C(NCC(=O)N1CCN(S(=O)(=O)c2ccccc2C(F)(F)F)CC1)c1sc2ccccc2c1Cl	13	5	-55*	8	11	48
O=C(CN1C(=O)C2C3c4ccccc4C(c4ccccc43)C2C1=O)Nc1ccccc1C(=O)O (stereo not drawn)	9	23	-6	-11	12	-17
COc1ccc(N(CC(=O)N/N=C(\C)c2ccc(OC)c(OC)c2)S(=O)(=O)c2ccccc2)cc1	24	16	-2	-12	5	12
CC(C)(CO)NCc1ccccc1OCC(=O)Nc1ccccc1	-47	-85	-13	11	-25	19
O=C(NCCCN1CCCCCC1)c1ccc2c(Cl)c3c(nc2c1)CCCC3	0	-8	6	-2	14	-6
CC(CNC(=O)c1cc(Cl)ccc1[N+](=O)[O-])NC(=O)c1cc(Cl)ccc1[N+](=O)[O-] (stereo not drawn)	-10	4	4	14	16	4
C=CCN1C(=O)C(CC(=O)Nc2ccc(OCCC)cc2)N(CCCN2CCN(Cc3ccccc3)CC2)C1=S (stereo not drawn)	43	4	-21	1	52*	5
CN1CCN(C(=O)CCCN2C(=O)/C(=C/c3ccccc3)SC2=S)CC1	-102	28	-6	-8	25	11

Bioassay records deposited in PubChem BioAssay by several laboratories.
